High-throughput results from PubChem BioAssay.
TDP1 cell noCPT – qHTS for Inhibitors of human tyrosyl-DNA phosphodiesterase 1 (TDP1): qHTS in cells in absence of CPT; DT40 Tdp1-/- hTDP1 cells, no CPT, ATP luminescence, 48 h; Potency, µM (titrated, usually from 46.2 µM), hits mostly inhibitors; 15% of 420,000 active; note: nearly all actives have a fitted effect of over 55% in size
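Luminescent ATP content (CellTiter-Glo) served as the growth readout. Knockout chicken DT40 cells expressing human TDP1 were exposed to compounds without camptothecin for a minimum 48 hr at 37 °C.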
HT1080 IDH1KD tx – toxicity to HT-1080 IDH1 knockdown cells (counter line); 2% of 360,000 active; Potency, µM (top dose mostly 46.1 µM), most hits filed as cytotoxic; HT-1080 IDH1 knockdown viability, ATP luminescence, 48 h
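Luminescent ATP read-out (CellTiter-Glo, 10 min at room temperature) after 48 h compound exposure at 37 °C gave viability of IDH1-knockdown HT-1080 cells. Activity was normalised to DMSO and cell-free wells, then fitted as concentration-response curves.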
TDP1 cell CPT – DT40-hTDP1 cell growth loss with CPT; chicken DT40 Tdp1-/-;hTDP1 cells + 20 nM CPT, ATP luminescence, 48 h; Potency, µM (top dose mostly 46.2 µM), most hits filed as inhibitors; 12% of 420,000 active; AID 686979; note: nearly all actives have a fitted effect of over 55% in size
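Chicken DT40 Tdp1-/- cells complemented with human TDP1, 400 cells/well, exposed to compounds plus 20 nM camptothecin for at least 48 h at 37 C; viability read as ATP content by CellTiter-Glo luminescence.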
IL-1B inflam inh – inflammasome signaling inhibition, IL-1 beta readout. activity change, % at 57.5 µM. THP-1 LPS/ATP IL-1B secretion, AlphaLISA, 16 h; active compounds read low. 4.7% of 360,000 active. AID 743279; in the data active = activity change below about -50%; inconclusive = mostly about -30% to -49%
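Secreted IL-1B measured by AlphaLISA bead assay after 16 h compound exposure of THP-1 cells; compounds (final up to 57.5 uM) added 1 h before LPS (250 ng/mL) and ATP (1.25 mM) stimulation; lower signal means less secretion.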
HT1080-NT tox – kills 2HG-producing HT-1080-NT fibrosarcoma cells. AID 686970. HT-1080-NT fibrosarcoma viability, CellTiter-Glo ATP luminescence, 48 h. 1.6% of 360,000 active. Potency, µM (top dose mostly 46.1 µM), usual class: cytotoxic;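 note: NT is the 2HG producing partner of a matched IDH1 knockdown line; nearly all actives have a fitted effect of over 55% in size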
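750 cells/well, RPMI + 5% FBS; 2 h settle, compound pin-transfer, 48 h at 37 degrees C. CellTiter-Glo 10 min RT, luminescence. Normalized to DMSO and media-only wells.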
Of the large screens only hits and unclear results are named; the others gave an inactive call. Only some compounds are listed: those with a hit (about 19% of all), similar ones and a draw of the others. Unless noted, calls come from the whole dose curve; as a rule, active = well fitted curve in the direction sought with a large enough effect; inconclusive = small, poorly fitted or top-dose-only effect, or another doubt; inactive = no such curve, though single readings can be large; an effect the other way counts as inactive or inconclusive.

COC(=O)[C@@]12C[C@@H](CC(=O)NCc3ccc(C)o3)C(=O)N(Cc3cccc4ccccc34)C1=CCC(C)(C)C2	TDP1 cell noCPT 16µM, TDP1 cell CPT 21µM, HT1080-NT tox inconclusive
Cc1cccc(CSc2ncc(Cl)c(C(=O)Nc3sc4c(c3C(N)=O)CCCC4)n2)c1	TDP1 cell noCPT 8.2µM, TDP1 cell CPT 23µM (no result: HT1080 IDH1KD tx, IL-1B inflam inh, HT1080-NT tox)
COc1ccc2nc3cccc(OC)c3nc2c1	TDP1 cell noCPT inconclusive, TDP1 cell CPT inconclusive
Clc1cccc(-c2nc3ccccn3c2Nc2ccc3c(c2)OCCO3)c1	TDP1 cell noCPT 8.2µM, TDP1 cell CPT inconclusive (no result: HT1080 IDH1KD tx, IL-1B inflam inh, HT1080-NT tox)
CN(C(=O)COC(=O)c1cccc(Cl)c1)C1CCS(=O)(=O)C1 (stereo not given)	none
CC(Oc1cccc(Cl)c1)C(=O)Nc1cc(=O)n(C)c(=O)n1C (stereo not given)	TDP1 cell noCPT 13µM, TDP1 cell CPT inconclusive
CCC(=O)OCC(=O)Nc1ccc(OC)cc1[N+](=O)[O-]	none
CCC(C)Cn1cnc2c(SCc3ccccc3F)nc(N)nc21 (stereo not given)	TDP1 cell noCPT 20.6µM, TDP1 cell CPT inconclusive, IL-1B inflam inh -56.1
COc1ccc(CCNC(=O)Cn2c(=O)n(-c3cc(F)ccc3F)c(=O)c3sccc32)cc1OC	TDP1 cell noCPT 15µM, TDP1 cell CPT inconclusive
O=C(Nc1nc2n(n1)C(c1ccccc1)C=C(c1ccc(Cl)cc1)N2)c1ccco1 (stereo not given)	TDP1 cell noCPT 23µM, TDP1 cell CPT 21µM (no result: HT1080 IDH1KD tx, IL-1B inflam inh, HT1080-NT tox)
CC(=O)N1CCc2cc(S(=O)(=O)CCC(=O)NCCc3ccccc3)ccc21	none
Cc1ccc2c(c1)CCCN2C(=O)c1cnn2c1NC(=C1CC1)C=C2C(F)F	TDP1 cell noCPT 10µM, TDP1 cell CPT 10µM (no result: HT1080 IDH1KD tx, IL-1B inflam inh, HT1080-NT tox)
CCOC(=O)N1CCC2(CC1)OC(=O)C(C)=C2C(=O)NCc1cccc(F)c1	TDP1 cell noCPT inconclusive (no result: HT1080 IDH1KD tx, IL-1B inflam inh, HT1080-NT tox)
CC(C)Oc1cccc(C(=O)C2CCCN(C(=O)c3cc(C4CC4)[nH]n3)C2)c1 (stereo not given)	TDP1 cell noCPT inconclusive
COc1ccc2nc(NC(=O)c3ccccc3F)sc2c1	TDP1 cell noCPT inconclusive
COc1ccc(OC2(C)CCN(Cc3ccc(-c4ccccc4)o3)C2)cc1 (stereo not given)	TDP1 cell noCPT inconclusive, TDP1 cell CPT 21µM
O=C(Nc1ccccc1Cl)c1ccc(C(=O)Nc2ccccc2Cl)cc1	none
C[C@H](CO)N1C[C@H](C)[C@@H](CN(C)S(=O)(=O)c2ccc(F)cc2)Oc2ccc(NS(=O)(=O)c3ccc(F)cc3)cc2C1=O	none
COc1cc(C(=O)NCCCN(C)C)ccc1OCC(=O)Nc1cccc(C(F)(F)F)c1	TDP1 cell noCPT inconclusive, HT1080 IDH1KD tx inconclusive, TDP1 cell CPT inconclusive, IL-1B inflam inh -53
O=C(O)C1CCCCC1C(=O)Nc1nc(-c2ccc(Cl)s2)cs1 (stereo not given)	none
COc1ccc(C(=O)Nc2nc3n(n2)C(c2ccccc2)C=C(c2ccccc2)N3)cc1 (stereo not given)	TDP1 cell noCPT inconclusive, TDP1 cell CPT 18µM (no result: HT1080 IDH1KD tx, IL-1B inflam inh, HT1080-NT tox)
Cc1ccc(NC(=O)C2CCCN(S(=O)(=O)c3c(C)noc3C)C2)c(Br)c1 (stereo not given)	TDP1 cell noCPT inconclusive, TDP1 cell CPT 21µM
CCc1ccc2c(c1)C(c1ccc(N3CCOCC3)cc1)=NNC(c1ccncc1)=N2	none
CCCn1cc2c(c1-c1ccc(C)cc1)c(=O)n(C)c(=O)n2C	TDP1 cell noCPT 21µM, TDP1 cell CPT inconclusive
CCOc1cc(N2CCOCC2)c(OCC)cc1NC(=O)COC(=O)CCOc1ccc(C)cc1	TDP1 cell noCPT inconclusive, TDP1 cell CPT inconclusive
O=C(Nc1cccc(NC(=O)c2ccco2)c1)c1cccc(Br)c1	TDP1 cell noCPT inconclusive, IL-1B inflam inh -60.8, HT1080-NT tox inconclusive
C=CCNC(=O)CN1C(=O)C2C3c4ccccc4C(c4ccccc43)C2C1=O (stereo not given)	TDP1 cell noCPT inconclusive
CCc1noc(C)c1C(=O)N1CCC(CCC(=O)Nc2cccc(OC)c2)CC1	TDP1 cell noCPT 8.2µM, TDP1 cell CPT 9.2µM
COC(=O)N/N=C/c1cn(CCOc2ccc(OC)cc2)c2ccccc12	TDP1 cell noCPT inconclusive, TDP1 cell CPT inconclusive
COc1ccc(C(=O)/C=C2\Sc3ccccc3N2C)cc1	TDP1 cell noCPT inconclusive
COc1ccc(C(=O)NNC2=CC(=O)CC(C)(C)C2)cc1OC	none
CCCC(=O)c1ccc(N2CCN(C(=O)c3ccccc3)CC2)c(F)c1	TDP1 cell noCPT inconclusive, TDP1 cell CPT inconclusive
Cc1cc(C)c2c(=O)n3c(nc2c1)C(CC(C)C)NC(=O)c1cccnc1-3 (stereo not given)	TDP1 cell noCPT 23µM, TDP1 cell CPT inconclusive
C[C@@H]1CN([C@@H](C)CO)C(=O)c2cc(Br)cnc2O[C@H]1CN(C)Cc1cccc(C(=O)O)c1	none
Cc1nc2sccn2c1CN1CCOc2ccc(CN3C[C@@H](C)O[C@@H](C)C3)cc2C1	TDP1 cell noCPT 8.2µM, TDP1 cell CPT 10.3µM (no result: HT1080 IDH1KD tx, IL-1B inflam inh, HT1080-NT tox)
COc1ccc(CCNC(=O)CC(c2ccccc2)c2cccc(C)c2O)cc1OC (stereo not given)	TDP1 cell noCPT 9.2µM, TDP1 cell CPT 12µM
COC(=O)c1cccc(N2CCCC2=O)c1	none
CN(C)c1cccc(N(C)C)c1CNC(=O)NC(=O)c1c(F)cccc1F	TDP1 cell noCPT inconclusive, TDP1 cell CPT inconclusive, HT1080-NT tox inconclusive
CC(=O)c1cccc(-c2ccnc3c2CC(C(=O)Nc2cccc(C(F)(F)F)c2)O3)c1 (stereo not given)	TDP1 cell noCPT 13µM, TDP1 cell CPT 26µM
CCCN1C(=O)CN(C2CCCCC2)C(=O)C1c1ccc(OC)c(OC)c1 (stereo not given)	none (no result: HT1080 IDH1KD tx, IL-1B inflam inh, HT1080-NT tox)
CCC1S/C(=N/N=C/c2ccco2)N(Cc2ccc(F)cc2)C1=O (stereo not given)	TDP1 cell noCPT inconclusive, TDP1 cell CPT inconclusive
CC(C)c1ccc2oc(-c3cc(NC(=O)c4cccnc4)ccc3Cl)nc2c1	TDP1 cell noCPT 16µM, TDP1 cell CPT inconclusive (no result: HT1080 IDH1KD tx, IL-1B inflam inh, HT1080-NT tox)
